Results published in PubChem BioAssay.
Results filed as inconclusive are left out. The source made the active and inactive calls.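 The calls were made as follows, unless noted: active = compound raises GLP1 secretion from the human gut endocrine cells, with no numeric limit stated; inactive = the rest.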

Experiments:
[1] = stimulators of insulin release from INS-1E, primary screen, cell-based, 5 mM glucose, NPC library (AID 1117329;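 active = compound raises insulin release from rat beta cells at 5 mM glucose, no numeric limit stated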); details: rat INS-1E insulin secretion, at 10 µM, stronger effect = higher value
[2] = growth inhibition of GSK3B-pretreated HCT116 cells – cell-based, CellTiter-Glo, 0.2 to 20 µM (AID 1117336;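 active = compounds lowering colon cancer cell viability after pretreatment blocking the GSK3B kinase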); details: HCT116 viability after GSK3B inhibitor, at 20 µM, stronger effect = higher value
[3] = inhibition of endothelial tube formation, primary screen, imaging, VEGF stimulated, CD31 staining, tube area, NPC library (AID 1117340;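 active = compound that reduces growth-factor-driven endothelial tube area in a mixed cell culture, no cutoff stated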); details: VEGF-stimulated ADSC/ECFC co-culture, at 10 µM, stronger effect = higher value
[4] = GLP1 release stimulators, primary, NCI-H716, NPC library (AID 1117341); details: NCI-H716 cells, at 10 µM, stronger effect = higher value
[5] = HCT116 colon cancer cell growth inhibition, primary screen, CellTiter-Glo luminescence, NPC library (AID 1117342;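 active = compounds that lower survival of HCT116 colon cancer cells in the luminescence readout, no numeric limit stated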); details: at 20 µM (top of the series)
[6] = reduced SW480 viability measured with CellTiter-Glo, NPC library, primary (AID 1117343;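 active = compounds that lower viability of the colon cancer cells in the luminescence readout, with no numeric limit stated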); details: CellTiter-Glo luminescence; at 20 µM (top of the series)
[7] = NPC library primary testing for decreased DLD-1 cell viability via CellTiter-Glo (AID 1117346;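 active = compounds that lower survival of DLD-1 colon cancer cells in the luminescence readout, no cutoff given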); details: DLD-1 viability, CellTiter-Glo luminescence; at 20 µM (top of the series)
[8] = molecular target: 6-phosphogluconate dehydrogenase, decarboxylating (Homo sapiens) (UniProt P52209); test: inhibition of human phosphogluconate dehydrogenase – biochemical, recombinant enzyme, NADPH absorbance, primary screen (AID 1159550;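 active = at least 20% inhibition of 6-phosphogluconate dehydrogenase activity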); details: recombinant 6PGD, NADPH absorbance 341 nm; at 10 µM; stronger effect = higher value
[9] = EMT-state selective cytotoxicity in co-culture – imaging, PC-3E GFP, TEM4-18 mCherry, primary screen (AID 1345086;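 active = compounds killing one labelled cell type while sparing the other, by normalised counts and ratio limits, not self-fluorescent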;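 as to all read-outs here: cells exposed to compound for 72 h before imaging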;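 as to red/green cell ratio (normalised): normalised mesenchymal count divided by normalised epithelial count so high means epithelial killing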); details: PC-3E GFP / TEM4-18 mCherry co-culture, imaging cell counts, at 1 µM; for red/green cell ratio (normalised): actives lie on both sides, counts scaled to control wells, 1 = unselective
[10] = system: Aerobactin synthetase IucA (Klebsiella pneumoniae); test: inhibition of K. pneumoniae IucA enzyme – biochemical, Tocris library, absorbance (AID 1345561; call rule not given here;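 also: 100% = enzyme without compound and 0% = no enzyme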); details: purified IucA enzyme assay, absorbance (OD) read-out; stronger effect = lower value;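 tested at 8 µM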
[11] = viability loss in pontine glioma line – cell-based, SU-DIPG-XVII, MIPE5.0, CellTiter-Glo, qHTS, dose response (AID 1347060; cut-off not given, nearly all actives have AC50 up to about 26 µM); details: CellTiter-Glo ATP luminescence
[12] = viability loss in pontine glioma line – cell-based, SU-DIPG-XIII, MIPE4.0, CellTiter-Glo, qHTS, dose response (AID 1347061; cut-off not given, nearly all actives have AC50 up to about 37 µM;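 also: cells exposed to compound for 48 hours before readout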); details: CellTiter-Glo ATP luminescence
[13] = viability loss in pontine glioma line – cell-based, SU-DIPG-IV, MIPE4.0, CellTiter-Glo, qHTS, dose response (AID 1347063; cut-off not given, nearly all actives have AC50 up to about 30 µM;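 also: compound exposure lasted 48 hours before the viability readout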); details: CellTiter-Glo ATP luminescence
[14] = viability loss in pontine glioma line – cell-based, SU-DIPG-XIII, MIPE5.0, CellTiter-Glo, qHTS, dose response (AID 1347064; cut-off not given, nearly all actives have AC50 up to about 23 µM); details: CellTiter-Glo ATP luminescence
[15] = measured here: epithelial PC-3E GFP cell survival
[16] = measured here: mesenchymal TEM4-18 mCherry cell survival

Sequence of 6-phosphogluconate dehydrogenase, decarboxylating (Homo sapiens) (P52209 whole entry, looked up): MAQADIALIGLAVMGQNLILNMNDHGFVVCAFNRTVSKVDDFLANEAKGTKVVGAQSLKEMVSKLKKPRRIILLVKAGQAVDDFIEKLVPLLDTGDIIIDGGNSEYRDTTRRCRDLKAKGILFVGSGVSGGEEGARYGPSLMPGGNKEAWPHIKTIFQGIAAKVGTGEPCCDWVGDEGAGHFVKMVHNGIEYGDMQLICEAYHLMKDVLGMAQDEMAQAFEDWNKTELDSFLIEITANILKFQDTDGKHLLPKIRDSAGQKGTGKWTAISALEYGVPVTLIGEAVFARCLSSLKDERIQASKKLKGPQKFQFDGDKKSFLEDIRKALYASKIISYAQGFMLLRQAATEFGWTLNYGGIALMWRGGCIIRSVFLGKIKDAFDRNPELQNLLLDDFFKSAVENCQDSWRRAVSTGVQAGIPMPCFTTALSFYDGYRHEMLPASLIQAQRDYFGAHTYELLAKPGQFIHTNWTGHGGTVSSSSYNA

C[C@](N)(Cc1ccc(O)c(O)c1)C(=O)O
insulin secretion stimulation [1]: 1.8% (inactive)
viability decrease [2]: 17.5% (inactive)
tube area decrease [3]: 1.4% (inactive)
GLP1 secretion stimulation [4]: 0.4% (inactive)
inhibition of viability [5]: 5.03% (inactive)
viability decrease (inhibition) [6]: -10% (inactive)
viability decrease (inhibition) [7]: 0.1% (inactive)
inhibition [8]: -6.99% (inactive)
red/green cell ratio (normalised) [9]: 1.05 (inactive)
normalised cell number [9, 15]: 0.98
normalised cell number [9, 16]: 1.03
remaining activity [10]: 110% (inactive)
outcome [11]: inactive
outcome [12]: inactive
outcome [13]: inactive

Cc1cc(C(C)(C)C)c(O)c(C)c1CC1=NCCN1
insulin secretion stimulation [1]: 2.1% (inactive)
viability decrease [2]: 5.6% (inactive)
tube area decrease [3]: -3.7% (inactive)
GLP1 secretion stimulation [4]: 4.3% (inactive)
inhibition of viability [5]: 20.6% (inactive)
viability decrease (inhibition) [6]: -4.2% (inactive)
viability decrease (inhibition) [7]: -0.8% (inactive)
inhibition [8]: 6.36% (inactive)
red/green cell ratio (normalised) [9]: 0.88 (inactive)
normalised cell number [9, 15]: 1.08
normalised cell number [9, 16]: 0.96
remaining activity [10]: 99.4% (inactive)
outcome [11]: inactive
outcome [12]: inactive
outcome [13]: inactive
outcome [14]: inactive

Fc1ccc(C(c2ccc(F)cc2)N2CCN(C/C=C/c3ccccc3)CC2)cc1
insulin secretion stimulation [1]: 2.65% (inactive)
viability decrease [2]: 108% (active)
tube area decrease [3]: 21.4% (inactive)
GLP1 secretion stimulation [4]: 0.7% (inactive)
inhibition of viability [5]: 107% (active)
viability decrease (inhibition) [6]: 125% (active)
viability decrease (inhibition) [7]: 99.7% (active)
inhibition [8]: 16.5% (inactive)
red/green cell ratio (normalised) [9]: 1.11 (inactive)
normalised cell number [9, 15]: 0.86
normalised cell number [9, 16]: 0.95
remaining activity [10]: 105% (inactive)
outcome [12]: inactive

c1ccc(CN(CC2=NCCN2)c2ccccc2)cc1
insulin secretion stimulation [1]: 11.3% (inactive)
viability decrease [2]: -68.5% (inactive)
tube area decrease [3]: 23.2% (inactive)
GLP1 secretion stimulation [4]: -1.9% (inactive)
inhibition of viability [5]: 15.7% (inactive)
viability decrease (inhibition) [6]: 22% (inactive)
viability decrease (inhibition) [7]: 0.7% (inactive)
inhibition [8]: -4.52% (inactive)
red/green cell ratio (normalised) [9]: 1.08 (inactive)
normalised cell number [9, 15]: 1.24
normalised cell number [9, 16]: 1.34
remaining activity [10]: 98.2% (inactive)

CCN(CC)CCOC(=O)C(c1ccccc1)C1CCCCC1 (stereo not given)
insulin secretion stimulation [1]: 18.2% (inactive)
viability decrease [2]: -99.4% (inactive)
tube area decrease [3]: 14.5% (inactive)
GLP1 secretion stimulation [4]: 2.9% (inactive)
inhibition of viability [5]: 25% (inactive)
viability decrease (inhibition) [6]: 36.2% (inactive)
viability decrease (inhibition) [7]: 48.4% (inactive)
inhibition [8]: 9.92% (inactive)
red/green cell ratio (normalised) [9]: 0.94 (inactive)
normalised cell number [9, 15]: 0.95
normalised cell number [9, 16]: 0.89

CC(C)NCC(O)c1ccc2ccccc2c1 (stereo not given)
insulin secretion stimulation [1]: 9.8% (inactive)
viability decrease [2]: 6.6% (inactive)
tube area decrease [3]: -11.2% (inactive)
GLP1 secretion stimulation [4]: 1.5% (inactive)
inhibition of viability [5]: 26.4% (inactive)
viability decrease (inhibition) [6]: 20.9% (inactive)
viability decrease (inhibition) [7]: 19.4% (inactive)
inhibition [8]: 8.21% (inactive)
red/green cell ratio (normalised) [9]: 1.02 (inactive)
normalised cell number [9, 15]: 1.05
normalised cell number [9, 16]: 1.07
remaining activity [10]: 94.1% (inactive)

Nc1ccc(C(=O)O)cc1
insulin secretion stimulation [1]: -1% (inactive)
viability decrease [2]: 2.35% (inactive)
tube area decrease [3]: -16.4% (inactive)
GLP1 secretion stimulation [4]: 0.8% (inactive)
inhibition of viability [5]: -6.1% (inactive)
viability decrease (inhibition) [6]: 13.3% (inactive)
viability decrease (inhibition) [7]: -4.7% (inactive)
inhibition [8]: 6.16% (inactive)
red/green cell ratio (normalised) [9]: 1 (inactive)
normalised cell number [9, 15]: 1.02
normalised cell number [9, 16]: 1.02
